SKN-1 inh – suppressors of acrylamide-induced Pgst-4::GFP reporter in worms, primary screen, SKN-1 inhibitor project, whole organism, uHTS, GFP/RFP fluorescence ratio, strain VP596; C. elegans VP596 Pgst-4::GFP/RFP ratio, 24 h; inhibition, % at 21.8 µM; 360,000 tested, 0.49% active;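 active means interference check ratio from 0.5 to 1.5 plus GFP to RFP signal ratio inhibition reaching or exceeding a fixed threshold, cut at about 30% in these data, passing the limit was not always enough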
NR3A LBD binder – binders of NR3A ligand-binding domain, primary screen, biophysical, differential scanning fluorimetry, uHTS. 340,000 tested, 2.5% active. Tm shift relative to glycine control, % at 25 µM. AID 1259313, 2017. NR3A LBD differential scanning fluorimetry, Tm shift; 0% = protein alone, 100% = glycine-bound protein. Glutamate receptor ionotropic, NMDA 3A (GRIN3A) ligand-binding domain;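 active means melting temperature shift of at least 10% of the positive control shift, at one fixed dose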
Vif imaging – HIV Vif self-association inhibitors, primary screen, imaging, HEK293T, single point; 340,000 tested, 0.35% active; inhibition, % at 7.49 µM; AID 602346, 2012; HEK293T cells, Vif self-association by quenched fluorescence, 24 h; in the data active means inhibition above about 50%, passing the limit was not always enough; inconclusive means no clear call, values can overlap the other calls; inactive means below about 31%
NadD inh – inhibitors of S. aureus NadD, primary screen, biochemical, colorimetric, uHTS. AID 602399, 2012. inhibition, % at 20 µM. Nicotinate-nucleotide adenylyltransferase NadD (Staphylococcus aureus N315). purified NadD enzyme, colorimetric absorbance read-out. 360,000 tested, 0.78% active; in the data active means inhibition above about 26%
esBAF inh – Bmi1 luciferase reporter increase in mESCs, primary screen, esBAF inhibitor project, mouse ES cells, Bmi1 luciferase knock-in, single point. 24 h; 100% = twice the neutral-well signal. reporter increase, % at 12.5 µM. 350,000 tested, 2% active; in the data active means activation above about 40%; inconclusive means no clear call, values can overlap the other calls;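 further: 0% = median of the plate's neutral control wells and 100% = double that signal; a rise in the Bmi1 reporter signal indicates esBAF inhibition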
SMARCA2 activ – SMARCA2 (BRM) function activators, primary screen, cell-based, luminescence, high throughput; MG213 cells, MMTV-luciferase reporter, dexamethasone, overnight; activation, % at 9.1 µM; 370,000 tested, 1% active; AID 652017, 2013; in the data active means activation above about 7.8%;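 further: 0% = vehicle wells and 100% = reference activator wells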
NadD conf – inhibitors of S. aureus NadD, confirmation, biochemical, colorimetric, single concentration. shares compounds with NadD inh. purified S. aureus NadD, colorimetric enzyme assay. inhibition, % at 20 µM. 2,000 tested, 13% active. AID 624309, 2012; in the data active means inhibition mostly above about 42%, no sharp cut-off; inactive means mostly below about 42%
* hit, by the source's call. A selection: hits, their analogues and other compounds. The true share with any hit is near 5.2%.

What do the screens show for `CCN(CC)CCOC(=O)c1ccc(N/C=C(/C#N)c2nc(-c3ccc(OC)cc3)cs2)cc1`?
SKN-1 inh: 0; NR3A LBD binder: -4; Vif imaging: 5; NadD inh: 32*; SMARCA2 activ: 5; NadD conf: -8

What do the screens show for `N#C/C(=C/c1ccc(-c2cccc([N+](=O)[O-])c2)o1)C(=O)Nc1nc(-c2cccs2)cs1`?
SKN-1 inh: -15; NR3A LBD binder: 23*; Vif imaging: 0; NadD inh: 46*; esBAF inh: -1; SMARCA2 activ: 2; NadD conf: -9

How did O=C(CSc1nc2ccc(NC(=O)CSc3nnnn3-c3ccccc3)cc2s1)Nc1ccccc1 do in these assays?
SKN-1 inh: 20; NR3A LBD binder: -2; Vif imaging: -2; NadD inh: 39*; SMARCA2 activ: 1; NadD conf: 20

What do the screens show for `C[C@@H]1CCCCO[C@@H](CN(C)S(=O)(=O)c2ccc(F)cc2)[C@@H](C)CN([C@@H](C)CO)C(=O)c2cc(NC(=O)Nc3ccc(C(F)(F)F)cc3)ccc2O1`?
esBAF inh: 10

What do the screens show for `COc1ccccc1/C=C/C=N/NC(=O)c1cc(-c2ccco2)[nH]n1`?
SKN-1 inh: 10; NR3A LBD binder: 8; Vif imaging: -1; NadD inh: 43*; SMARCA2 activ: -3; NadD conf: 54*

Results for O=C(/C=C/c1ccco1)NC(=S)Nc1cccc([N+](=O)[O-])c1 ?
SKN-1 inh: 0; NR3A LBD binder: 2; Vif imaging: 26; NadD inh: 39*; SMARCA2 activ: 2; NadD conf: 18

What do the screens show for `C=CCn1c(SCC(=O)Nc2ccccc2CC)nnc1-c1ccncc1`?
SKN-1 inh: 2; NR3A LBD binder: -1; Vif imaging: -2; NadD inh: -11; esBAF inh: -7

How did Nc1nc2c(Br)ccc(Br)c2cc1C(=O)NCc1cccc2ccccc12 do in these assays?
SKN-1 inh: 11; NadD inh: 41*; SMARCA2 activ: 2; NadD conf: 4

What do the screens show for `O=C(O)CN1C(=O)/C(=C\c2ccccc2OCc2ccccc2)SC1=S`?
SKN-1 inh: -6; Vif imaging: 11; NadD inh: 1; esBAF inh: -1; SMARCA2 activ: -3

How did COc1ccc(CN(C)C[C@@H]2OCCCC[C@H](C)Oc3ccc(NS(=O)(=O)c4ccc(Cl)cc4)cc3C(=O)N([C@H](C)CO)C[C@@H]2C)cc1 do in these assays?
esBAF inh: -4

What do the screens show for `O=C(NNC(=O)c1cc(-c2ccc(Cl)cc2)nc2ccccc12)c1csc(N2CCOCC2)n1`?
SKN-1 inh: -9; Vif imaging: -10; NadD inh: 31*; esBAF inh: -11; SMARCA2 activ: -1; NadD conf: 37*

Results for C/C=C/c1cnc2c(c1)C(=O)N([C@@H](C)CO)C[C@H](C)[C@@H](CN(C)C(=O)NC1CCCC1)O2 ?
esBAF inh: -2

How did CCN=C1NN=C(c2cc(C)n(CCc3ccccc3)c2C)CS1 do in these assays?
SKN-1 inh: 1; NR3A LBD binder: 0; Vif imaging: -5; NadD inh: 17; SMARCA2 activ: -2

What do the screens show for `O=C(C[C@H]1CC[C@@H]2NC[C@H](O)COC[C@H]2O1)NCCc1ccccc1`?
esBAF inh: 0

How did COc1ccc(/C=C2\SC(=O)N(CCC(=O)Nc3ccc(S(=O)(=O)Nc4nccs4)cc3)C2=O)cc1 do in these assays?
SKN-1 inh: 15; NR3A LBD binder: 11*; Vif imaging: 14; NadD inh: 76*; SMARCA2 activ: 1; NadD conf: 60*

Results for C/C(=N\NC(=O)c1cccc(N/N=C(\C)c2ccc([N+](=O)[O-])cc2)c1)c1ccc([N+](=O)[O-])cc1 ?
SKN-1 inh: -8; NR3A LBD binder: 6; Vif imaging: -10; NadD inh: 33*; SMARCA2 activ: -3; NadD conf: 3

Results for Cc1ccc(Cn2c(=N)c(C(=O)NCc3ccco3)cc3c(=O)n4ccccc4nc32)cc1 ?
SKN-1 inh: 12; NR3A LBD binder: -2; Vif imaging: 3; NadD inh: 43*; esBAF inh: -9; SMARCA2 activ: 1; NadD conf: 39

Results for Cc1ccc(-c2cnc3c(c2)C(=O)N([C@H](C)CO)C[C@H](C)[C@H](CN(C)Cc2ccccc2C(=O)O)O3)cc1 ?
esBAF inh: 4

How did CCOC(=O)C1=C(C)N=c2s/c(=C/c3cccc([N+](=O)[O-])c3O)c(=O)n2C1c1ccc(OC)cc1OC (centres undefined) do in these assays?
SKN-1 inh: -12; NR3A LBD binder: 5; Vif imaging: -7; NadD inh: 36*; esBAF inh: -9; SMARCA2 activ: 0; NadD conf: 9

How did O=C(CN1CCc2ccccc21)Nc1ccc2c(c1)OCO2 do in these assays?
SKN-1 inh: -23; NR3A LBD binder: -1; Vif imaging: 4; NadD inh: 56*; esBAF inh: -1; SMARCA2 activ: -1; NadD conf: 8

How did CCOc1ccc(NS(=O)(=O)c2ccc(Cl)c(N=Nc3c(O)[nH]c(=S)[nH]c3=O)c2)cc1Br do in these assays?
SKN-1 inh: 20; Vif imaging: 2; NadD inh: 39*; esBAF inh: 4; SMARCA2 activ: -1; NadD conf: 63*

What do the screens show for `COc1cccc(C(=O)N2C[C@H]3[C@@H](c4ccccc42)[C@@H](CO)N3Cc2cccnc2)c1`?
esBAF inh: -4

Screening data: PubChem BioAssay, several laboratories
